The panel holds about 79,000 compounds, 15% with a hit somewhere; the sample as a whole holds those more often. Unmarked numbers belong to inactive results. The source made the active and inactive calls. Rule as the data show it: active = growth inhibition above about 70%; inactive = the rest.
test: NCI Yeast Anticancer Drug Screen. Data for the mlh1 strain (AID 171);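 also: 0% = growth of vehicle-treated control cultures of the same strain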; conditions: S. cerevisiae mlh1 strain growth inhibition; at 33.0 µM; hits give high values
Summary of the method: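 Test agents were incubated with yeast bearing a defined DNA damage repair or cell cycle control alteration; values are growth inhibition normalised to vehicle-treated cultures.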

Row | SMILES | growth inhibition
1 | COc1cc2c3c(cccc3c1)C(=O)N(CCN(C)C)C2=O | -9%
2 | c1ccc2c(c1)Oc1cccc3cccc-2c13 | 31%
3 | CN(C)CCOc1ccc2c(c1)C/C(=C/c1ncc([N+](=O)[O-])n1C)C2=O | 36%
4 | Cc1ccc(CCC2=CCCc3c2ccc2ccccc32)cc1 | -1%
5 | CNC(=O)OCc1c(COC(=O)NC)c(-c2ccc(Cl)c(Cl)c2)n2c1CCC2 | 98% (active)
6 | O=C1C=CC(=O)c2c(O)c(Nc3ccc(OC(F)(F)F)cc3)c(Cl)c(O)c21 | 37%
7 | Cn1ccnc1Oc1ccc(Cl)cc1 | 45%
8 | BrCc1cccc2ccc3cccc(CBr)c3c12 | -2%
9 | Oc1ccc(NCn2c(=S)sc3ccccc32)cc1 | 63%
10 | O=C1C2CC[C@@H]3C(=O)C(Cl)(Cl)[C@@H]3CCC2C1(Cl)Cl (stereo partly drawn) | 10%
11 | CC(Br)C(=O)c1ccc2cc(Br)c3ccccc3c2c1 (stereo not drawn) | -11%
12 | Nc1nc(-c2cccnc2)cc(-c2cc(-c3cccnc3)nc(N)n2)n1 | -14%
13 | CC(C)=CC(=O)O[C@@H]1CC(C)(C)CC2C3=CCC4[C@]56CC[C@](O)(OC5)C(C)(C)C6CC[C@@]4(C)C3(C)CC[C@]21C(=O)O (stereo partly drawn) | 87% (active)
14 | CCC(C)COC(=O)c1ccc(N=Cc2ccc(C=Nc3ccc(C(=O)OCC(C)CC)cc3)cc2)cc1 (stereo not drawn) | 10%
15 | O=C(O)c1cccc(-c2c3ccc(=O)cc-3oc3cc(O)ccc23)c1 | 78% (active)
16 | CN(CCc1ccccn1)c1ccc2c(c1)Cc1ccccc1-2 | 15%
17 | O=C1C2C(C(=O)N1c1ccc(OCc3ccccc3)cc1)C1c3ccccc3C2C2CCCCN21 (stereo not drawn) | 28%
18 | Cc1ccc2ccc(O)cc2c1 | -24%
19 | COC(=O)c1ccc(NCC2=CC(=O)C=CC2=O)cc1O | 98% (active)
20 | CCNc1nnc(CSc2nc(-c3ccccc3)c(-c3ccccc3)[nH]2)s1 | 81% (active)

same assay, conditions: S. cerevisiae mlh1 strain growth inhibition; at 100.0 µM; hits give high values

Row | SMILES | growth inhibition
21 | COc1cc2c3c(cccc3c1)C(=O)N(CCN(C)C)C2=O | 0%
22 | c1ccc2c(c1)Oc1cccc3cccc-2c13 | 52%
23 | CN(C)CCOc1ccc2c(c1)C/C(=C/c1ncc([N+](=O)[O-])n1C)C2=O | 62%
24 | Cc1ccc(CCC2=CCCc3c2ccc2ccccc32)cc1 | 4%
25 | CNC(=O)OCc1c(COC(=O)NC)c(-c2ccc(Cl)c(Cl)c2)n2c1CCC2 | 97% (active)
26 | O=C1C=CC(=O)c2c(O)c(Nc3ccc(OC(F)(F)F)cc3)c(Cl)c(O)c21 | 87% (active)
27 | Cn1ccnc1Oc1ccc(Cl)cc1 | 98% (active)
28 | BrCc1cccc2ccc3cccc(CBr)c3c12 | 1%
29 | Oc1ccc(NCn2c(=S)sc3ccccc32)cc1 | 97% (active)
30 | O=C1C2CC[C@@H]3C(=O)C(Cl)(Cl)[C@@H]3CCC2C1(Cl)Cl (stereo partly drawn) | 9%
31 | CC(Br)C(=O)c1ccc2cc(Br)c3ccccc3c2c1 (stereo not drawn) | 17%
32 | Nc1nc(-c2cccnc2)cc(-c2cc(-c3cccnc3)nc(N)n2)n1 | 13%
33 | CC(C)=CC(=O)O[C@@H]1CC(C)(C)CC2C3=CCC4[C@]56CC[C@](O)(OC5)C(C)(C)C6CC[C@@]4(C)C3(C)CC[C@]21C(=O)O (stereo partly drawn) | 90% (active)
34 | CCC(C)COC(=O)c1ccc(N=Cc2ccc(C=Nc3ccc(C(=O)OCC(C)CC)cc3)cc2)cc1 (stereo not drawn) | 19%
35 | O=C(O)c1cccc(-c2c3ccc(=O)cc-3oc3cc(O)ccc23)c1 | 93% (active)
36 | CN(CCc1ccccn1)c1ccc2c(c1)Cc1ccccc1-2 | 31%
37 | O=C1C2C(C(=O)N1c1ccc(OCc3ccccc3)cc1)C1c3ccccc3C2C2CCCCN21 (stereo not drawn) | 95% (active)
38 | Cc1ccc2ccc(O)cc2c1 | 68%
39 | COC(=O)c1ccc(NCC2=CC(=O)C=CC2=O)cc1O | 94% (active)
40 | CCNc1nnc(CSc2nc(-c3ccccc3)c(-c3ccccc3)[nH]2)s1 | 66%

test: NCI Yeast Anticancer Drug Screen. Data for the sgs1 strain (AID 173);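 also: 0% = growth of vehicle-only control cultures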; conditions: S. cerevisiae sgs1 mutant, at 1.2 µM, hits give high values
Summary of the method: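 Strain with an altered DNA repair or cell cycle pathway exposed to compound. Growth then measured. Value = inhibition versus vehicle control.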

Row | SMILES | growth inhibition
41 | S=C(S)NN1CCOCC1 | 84% (active)
42 | COC(=O)C1=C(C)NC(C)=C(C(=O)OCCCN2CCC(c3ccccc3)(c3ccccc3)CC2)C1c1cccc([N+](=O)[O-])c1 (stereo not drawn) | -3%
43 | c1ccc2c(c1)Oc1cccc3cccc-2c13 | 11%
44 | CN(C)CCOc1ccc2c(c1)C/C(=C/c1ncc([N+](=O)[O-])n1C)C2=O | 29%
45 | Clc1ccccc1C1OC1c1ccccc1Cl (stereo not drawn) | -78%
46 | O=[N+]([O-])c1cc(CCl)ccc1CCl | 11%
47 | O=C1C=CC(=O)c2c(O)c(Nc3ccc(OC(F)(F)F)cc3)c(Cl)c(O)c21 | 34%
48 | S=c1[nH]nc(Nc2ccc(Cl)cc2)s1 | -14%
49 | Cn1ccnc1Oc1ccc(Cl)cc1 | -15%
50 | O=C1c2ccccc2-c2nc3ccccc3nc21 | -48%
51 | CCCCCCCCCCCCCCCCCCNC | -9%
52 | Oc1ccc(NCn2c(=S)sc3ccccc32)cc1 | 4%
53 | O=C1C2CC[C@@H]3C(=O)C(Cl)(Cl)[C@@H]3CCC2C1(Cl)Cl (stereo partly drawn) | -21%
54 | CC[n+]1ccc2c(C)c3[nH]c4ccc(O)cc4c3c(C)c2c1 | 9%
55 | Cc1ccc(-n2cc(-c3ccc(Cl)cc3)c(C#N)c2N)cc1 | -2%
56 | CC(=O)[O][Bi]([c]1ccccc1)[c]1ccccc1 | 28%
57 | CC1=C(SCCO)C(=O)c2ccccc2C1=O | -2%

Row | SMILES | growth inhibition
58 | C/C(=N\O)C1CC2C=C(C#N)C1N(Cc1ccccc1)C2 (stereo not drawn) | 1%
59 | Nc1nc(-c2cccnc2)cc(-c2cc(-c3cccnc3)nc(N)n2)n1 | -2%
60 | CC(C)=CC(=O)O[C@@H]1CC(C)(C)CC2C3=CCC4[C@]56CC[C@](O)(OC5)C(C)(C)C6CC[C@@]4(C)C3(C)CC[C@]21C(=O)O (stereo partly drawn) | -3%
61 | CCC(C)COC(=O)c1ccc(N=Cc2ccc(C=Nc3ccc(C(=O)OCC(C)CC)cc3)cc2)cc1 (stereo not drawn) | -2%
62 | Oc1cccc2c(Cl)ccnc12 | 36%
63 | O=C(O)c1cccc(-c2c3ccc(=O)cc-3oc3cc(O)ccc23)c1 | 16%
64 | CN(CCc1ccccn1)c1ccc2c(c1)Cc1ccccc1-2 | 26%
65 | Cc1cc(S(=O)(=O)/N=C(/NN)NNc2cccc(C(F)(F)F)n2)c(S)cc1Cl | -1%
66 | Nc1ccccc1CC(O)C(=O)O (stereo not drawn) | -1%
67 | O=C(O)C1CCCCC1c1c2ccc(=O)c(O)c-2oc2c(O)c(O)ccc12 (stereo not drawn) | -11%
68 | Cc1ccc2ccc(O)cc2c1 | -24%
69 | COC(=O)c1ccc(NCC2=CC(=O)C=CC2=O)cc1O | 3%
70 | C(CCSC1=NCCN1)CSC1=NCCN1 (tested in a mixture with another compound) | 11%
71 | N#Cc1c(N)[nH]c2ccc(Sc3ccccc3)cc12 | -3%
72 | CCNc1nnc(CSc2nc(-c3ccccc3)c(-c3ccccc3)[nH]2)s1 | 23%
73 | CC[C@@]1(O)C(=O)OCc2c1cc1n(c2=O)Cc2cc3c(N)cccc3nc2-1 | 0%

Reference: PubChem BioAssay (NCI)
